# Values without a mark were called inactive.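 Rule for the calls: active = AUC reduced over 20% with Padj below 0.05 in at least 2 of 3 replicates; inactive = otherwise.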
# What was measured:
# Roseburia intestinalis = assay: growth AUC relative to DMSO control (median of replicates) (fraction); higher = more growth (less inhibition), active = hit call of the paper; details: 20 µM; 24 h
# How it was run: (§1)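 Area under the growth curve was normalised to the plate median of solvent-only wells, or to row and column medians on the industrial chemical plate. Growth curves came from anaerobic gut bacterial monocultures in mGAM at 37 °C, seeded at OD600 0.05 with 20 µM compound (1% DMSO), and read at OD600 hourly for 24 h with the minimum OD set to 0. The value is the median of three biological replicates grown on separate days.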
# Streptococcus salivarius = assay: as above; details: 20 µM; 24 h
# How it was run: as §1
SMILES,growth AUC (Roseburia intestinalis),growth AUC (Streptococcus salivarius)
COc1c(I)cc(C#N)cc1I,0.989,0.982
O=C1NCCN1,1.24,1.02
Nc1ccc(O)cc1,1.01,0.947
FC(F)(F)C(=NOCC1OCCO1)c1ccc(Cl)cc1,1.17,1.02
COC(=O)CC(NC(=O)[C@@H](NC(=O)OC(C)C)C(C)C)c1ccc(Cl)cc1 (stereo partly drawn),0.975,0.953
CCCCOC(=O)C(C)Oc1ccc(Oc2ccc(C(F)(F)F)cn2)cc1 (stereo not drawn),0.932,0.974
CCC/C(=N\OCC(C)Oc1ccc(Cl)cc1)C1=C(O)CC(C2CCCSC2)CC1=O (stereo not drawn),1.02,0.94
CCCOC(=O)NCCCN(C)C,1.02,0.967
CN1CCC[C@H]1c1cccnc1,0.933,0.949
O=C(Nc1ccc(Cl)cc1C(O)c1ccccc1)c1ccncc1 (stereo not drawn),0.994,1
COC(=O)C(C)Oc1ccc(Cl)cc1Cl (stereo not drawn),0.979,0.991
COc1cc(Cl)ccc1Oc1ccc(Cl)cc1Cl,0.991,1.05
CC(C)(C)Nc1nc(N)nc(Cl)n1,1.01,0.975
CCOC(=O)C(C)N(C(=O)c1ccccc1)c1ccc(Cl)c(Cl)c1 (stereo not drawn),0.958,0.947
CCOC(=O)c1cnn(C)c1S(=O)(=O)NC(=O)Nc1nc(OC)cc(OC)n1,1.08,1.01
CNC(=O)Nc1nc2ccccc2s1,0.983,0.965
CC(C)N(C(=O)C(=O)O)c1ccc(F)cc1,0.998,1.05
CN(C(=O)NC(C)(C)c1ccccc1)c1ccccc1,1.02,0.933
COC(=O)C(C)Oc1ccc(Oc2ncc(C(F)(F)F)cc2Cl)cc1 (stereo not drawn),1.01,0.954
O=c1cc(Cl)[nH]nc1-c1ccccc1,0.977,1.03
CC(C)(C)[C@@H](O)[C@@H](Cc1ccc(Cl)cc1)n1cncn1 (mixture of isomers),0.963,0.95
CCCN(CCC)C(=O)SCC,0.948,1
CN(C)C(=O)Nc1cc(C(C)(C)C)on1,1.03,1
CCNc1nc(NC(C)(C)C)[nH]c(=O)n1,1.03,1.03
CC(C)(NC(=O)C(Br)C(C)(C)C)c1ccccc1 (stereo not drawn),0.964,0.96
Cc1cccc(C)c1O,0.942,0.968
CCNc1nc(N)[nH]c(=O)n1,1.06,0.978

SMILES,growth AUC (Roseburia intestinalis),growth AUC (Streptococcus salivarius)
Cc1cccc(C)c1N(C(=O)CCl)C1CCOC1=O (stereo not drawn),1.08,0.86
COc1cc(OC)nc(NC(=O)NS(=O)(=O)c2c(-c3nnn(C)n3)cnn2C)n1,0.948,0.953
Oc1c(Cl)cc(Cl)c(Cl)c1Cc1c(O)c(Cl)cc(Cl)c1Cl,0.0498 (active),0.0329 (active)
COc1cc(OC)nc(NC(=O)NS(=O)(=O)N(C)S(C)(=O)=O)n1,0.99,1.02
CCN(CC)c1nc(C)cc(=O)[nH]1,1.01,1.04
COc1cc(OC)nc(Sc2cccc3c2C(=O)OC3C)n1 (stereo not drawn),0.988,0.977
CCN(Cc1c(F)cccc1Cl)c1c([N+](=O)[O-])cc(C(F)(F)F)cc1[N+](=O)[O-],0.864,0.926
CON=C(Cc1cccnc1)c1ccc(Cl)cc1Cl,1.05,0.997
CC(C)OC(=O)[C@@H](C)N(C(=O)c1ccccc1)c1ccc(F)c(Cl)c1,0.999,1
CCCCCCCC/C=C\CCCCCCCC(N)=O,0.933,0.952
O=C(Nc1ccc(F)cc1)c1cccc(Oc2cccc(C(F)(F)F)c2)n1,0.918,0.956
COc1ccc(NC(=O)N(C)C)cc1Cl,0.925,0.927
O=C1NC(=O)c2ccccc21,1.11,1
FC(F)(F)c1cccc(C(c2ccccc2)(c2ccccc2)n2cncn2)c1,0.911,0.94
COC(=O)Nc1ccc(Cl)c(Cl)c1,1,0.918
C#CCOC(=O)[C@@H](C)Oc1ccc(Oc2ncc(Cl)cc2F)cc1,1.06,0.959
C/C=C/C(=O)Oc1c(C(C)CCCCCC)cc([N+](=O)[O-])cc1[N+](=O)[O-] (mixture of isomers),0.809,0.301 (active)
c1ccc(Sc2ccccc2)cc1,1.13,0.994
CC(C)(c1ccc(O)cc1)c1ccc(O)cc1,1.06,1.01
CCCNCCOc1c(Cl)cc(Cl)cc1Cl,0.946,0.964
COc1nc(N)nc(NC(C)(C)C)n1,0.943,1.03
O=C(NC(=O)c1c(F)cccc1F)Nc1cc(C(F)(F)F)cc(C(F)(F)F)c1Cl,0.942,0.922
CCOc1ccc2c(c1)C(C)=CC(C)(C)N2,1.04,1.06
CCSC(=O)N(CC)CC,1.06,0.954
CCOC(=O)C1=NOC(c2ccccc2)(c2ccccc2)C1,1.01,0.959
Cc1cccc(C)c1N(CC(=O)O)C(=O)CS(=O)(=O)[O-].[Na+],0.979,0.972
CN(C)C(N)=O,0.996,1.02

SMILES,growth AUC (Roseburia intestinalis),growth AUC (Streptococcus salivarius)
Cc1c(C(=O)c2c[nH]n(C)c2=O)ccc(S(C)(=O)=O)c1C1=NOCC1,0.987,1.01
CNC(=O)/C(=N/OC)c1ccccc1CO/N=C(C)/C(=N/OC)C(/C)=N/OC,1.01,1.01
CP(=O)(O)CCC(=O)O,1.03,0.987
CC(C)NS(=O)(=O)NC(=O)c1cc(NC(N)=O)c(F)cc1Cl,0.981,0.887
O=[N+]([O-])c1ccc2c(c1)Cc1ccccc1-2,1.01,0.988
Oc1ccccc1,1.04,0.987
O=C(O)c1cccc2nnsc12,0.989,1.01
CCCOC(=O)c1ccc(C(=O)OCCC)nc1,0.977,0.996
COC(=O)c1ccc(CNS(C)(=O)=O)cc1S(=O)(=O)NC(=O)Nc1nc(OC)cc(OC)n1,0.973,1.07
C#CCOc1cc(-n2nc(C(C)(C)C)oc2=O)c(Cl)cc1Cl,0.909,0.963
COC(=O)c1ccccc1S(=O)(=O)NC(=O)Nc1nc(OC(F)F)cc(OC(F)F)n1,1.01,0.994
CCCCCCC(C)OC(=O)C(C)Oc1ccc(Cl)cc1C (stereo not drawn),0.986,0.973
CC(C)C(O)(c1ccc(OC(F)(F)F)cc1)c1cncnc1 (stereo not drawn),1.04,1.04
CC(C)CNC(=O)N1CCNC1=O,1.1,0.995
Nc1cc(Cl)nc(C(=O)O)c1Cl,1.01,1.03
CCCCOC(=O)COc1ccc(Cl)cc1Cl,1.04,1.01
CC(Oc1ccc(Cl)cc1Cl)C(=O)NC(C)(C#N)C(C)C (stereo not drawn),0.968,0.918
N#Cc1ccccc1NC(=O)c1snc(Cl)c1Cl,0.992,0.991
CCc1cccc(C)c1NC(C)C(=O)O (racemic),1.04,1.02
CON(C(=O)c1cc(C)oc1C)C1CCCCC1,1.09,0.989
Br[C@@H]1CC[C@H](Br)[C@H](Br)CC[C@@H](Br)[C@@H](Br)CC[C@H]1Br,0.962,0.868
Cc1nn(C)c(OCC(=O)c2ccccc2)c1C(=O)c1ccc(Cl)cc1Cl,0.981,1.01
O=C(O)CNC(=O)c1cnccc1C(F)(F)F,1.03,1
O=C(O)COc1ccc(Cl)cc1CO,0.945,0.932
CCc1cccc(CC)c1N(COC)C(=O)CS(=O)(=O)[O-].[Na+],1.03,0.964

# — the supplement of paper PMC12669032
